In all, about 310,000 compounds went through this assay and about 1,200 (0.39%) were called active. The list is a sample of the results. Results with a measured potency or affinity are listed apart. Values without a mark were called inactive. How the calls were made is not given here.

Sequence of Large T antigen (Simian virus 40) (P03070 whole entry, looked up): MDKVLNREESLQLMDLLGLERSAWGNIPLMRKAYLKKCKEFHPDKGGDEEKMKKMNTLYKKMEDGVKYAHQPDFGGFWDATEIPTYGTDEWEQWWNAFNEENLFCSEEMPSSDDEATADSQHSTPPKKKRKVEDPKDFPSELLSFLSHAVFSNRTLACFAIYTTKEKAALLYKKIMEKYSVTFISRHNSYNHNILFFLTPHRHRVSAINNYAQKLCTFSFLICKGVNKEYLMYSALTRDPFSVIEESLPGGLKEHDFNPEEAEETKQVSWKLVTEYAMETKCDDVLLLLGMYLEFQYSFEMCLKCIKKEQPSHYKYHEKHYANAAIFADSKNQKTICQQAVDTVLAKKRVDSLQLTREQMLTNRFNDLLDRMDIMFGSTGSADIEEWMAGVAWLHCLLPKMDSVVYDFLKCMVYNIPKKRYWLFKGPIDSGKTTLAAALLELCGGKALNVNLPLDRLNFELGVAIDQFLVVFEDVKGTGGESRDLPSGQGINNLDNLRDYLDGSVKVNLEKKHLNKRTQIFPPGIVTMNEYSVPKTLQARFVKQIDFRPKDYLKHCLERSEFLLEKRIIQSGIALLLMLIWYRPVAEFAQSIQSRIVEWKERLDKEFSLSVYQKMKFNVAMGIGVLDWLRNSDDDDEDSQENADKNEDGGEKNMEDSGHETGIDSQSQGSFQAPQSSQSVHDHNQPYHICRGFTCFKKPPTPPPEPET

This test has as its target Large T antigen (Simian virus 40) (UniProt P03070). Put plainly: SV40 large T antigen inhibitors, biochemical (AID 1903). As to conditions: SV40 large T antigen ATPase/helicase inhibition assay; at 20 µM; stronger effect = higher value.
With `COCCn1c(SCC(=O)N2CC(C)OC(C)C2)nc2c([nH]c3ccccc32)c1=O` (stereo not given), the inhibition was -1.92%. The value for `O=C(CCc1ccc(O)c(O)c1)N/N=C/c1ccc2c(c1)OCO2` was 32.3%; that for `COc1ccc(OC)c(/C=N/NC(=O)CCc2c(C)n[nH]c2C)c1` was 5.18%; that for `COc1ccc(OC)c(/C=N/NC(=O)C(=O)N/N=C/c2cc(OC)ccc2OC)c1` was -5.1%.

Turning to `CN1CCN(CCC(=O)N/N=C/c2cc3c(cc2[N+](=O)[O-])OCO3)CC1`, the inhibition was 4.45%. `CCN(CC)S(=O)(=O)c1cccc(NC(=O)COC(=O)CCc2nc3ccccc3s2)c1`: the inhibition is 11.8%. In the case of `Cc1snc(S(=O)(=O)/C(C#N)=N/Nc2ccc(C(F)(F)F)cc2)c1C#N`, the inhibition is 6.46%.

With `Cc1ccc(C)c(C(=O)CSc2nnc(C)s2)c1`, the inhibition was -0.65%. To `CC1CCCCN1C(=O)CSc1nc(N)nc(N)n1` (stereo not given) belongs 3.86%. To `COc1ccc(NC(=O)c2ccccc2NC(=O)COc2ccccc2)cc1` belongs 12.1%; to `COC(=O)c1ccc(OC)c(NS(=O)(=O)c2ccc(-n3cnnn3)cc2)c1`, 2.42%; to `O=c1nc(-c2ccccc2)n(-c2ccccc2)[nH]1`, -3.35%. To `Cn1nc(-c2ccccc2)nc1-c1ccccc1` belongs 11.2%; to `COc1cc(C(=O)NCC(=O)N/N=C/c2ccccn2)cc(OC)c1OC`, 10.4%.

Consider `CCc1c(C(=O)NNC(=S)Nc2ccc(S(=O)(=O)Nc3ncccn3)cc2)csc1C`, for which the inhibition is 15.1%. The value for `Cc1n[nH]c(C)c1S(=O)(=O)N1CCC(C(=O)Nc2cccc(F)c2)CC1` was 4.04%; that for `O=C(NCCc1ccccc1)C1CCN(S(=O)(=O)N2CCCC2)CC1` was 7.04%; that for `COc1ccccc1NC(=O)c1ccc(NC(=O)c2ccco2)cc1` was 9.63%.

With `Cc1ccc(NC(=O)CCNC(=O)c2ccco2)cc1`, the inhibition was 1%.

Take `COc1cccc(OC)c1C(=O)Nc1ccc(NC(=O)c2ccco2)cc1`: the inhibition is 2.08%. The value for `O=C(Nc1ccc(NC(=O)c2ccco2)cc1)c1ccco1` was 3.69%; that for `CCN(CC)S(=O)(=O)c1ccc(NC(=O)CCNC(=O)c2ccco2)cc1` was 7.03%. Regarding `CCC(=O)Nc1ccc(NC(=O)c2ccco2)cc1`, the inhibition is 2.13%. To `O=C(Nc1ccc(F)cc1)c1ccccc1F` belongs 12.9%; to `CC(=O)Nc1ccc(NC(=O)c2ccccc2F)cc1`, 2.47%. To `Cc1cccc(C)c1OCC(=O)NNC(=O)c1ccoc1C` belongs 2.67%; to `CN(C)CCCN(C(=O)c1ccc2ccccc2c1)c1nc2cc3c(cc2s1)OCO3`, 3.84%. To `CCOC(=O)n1c(=O)n(C)c2ccc(Br)cc21` belongs 4.58%. Regarding `C(=C\c1ccccc1)/C=N/Nc1nncc(-c2ccccc2)n1`, the inhibition was 8.88%. To `Cc1ccc(CN2CCN(C3CCC3)CC2CCO)cc1` (stereo not given) belongs 9.81%; to `COc1cc([C@H]2Oc3cc([C@H]4Oc5cc(O)cc(O)c5C(=O)[C@@H]4O)ccc3O[C@@H]2CO)ccc1O`, 22.1%.

As to `COc1cc(C2Oc3cc(C4Oc5cc(O)cc(O)c5C(=O)C4O)ccc3OC2CO)ccc1O` (stereo not given), the inhibition was 22.1%. To `CCc1nnc(SCc2ccc(C(=O)OC)o2)n1N` belongs 15%.

Regarding `CN1/C(=C\C=N\NC(=O)c2cccnc2)C(C)(C)c2ccccc21`, the inhibition was 33.6%.

As for `CN1/C(=C/C=N/NC(=O)c2ccc([N+](=O)[O-])cc2)C(C)(C)c2ccccc21`, the inhibition is 4.27%. The value for `Cc1ccccc1N1CC(=O)N(c2ccccc2C)CC1=O` was 0.89%; that for `Cn1c2ccccc2c(=O)c2ccc(F)cc21` was 0.83%; that for `O=C(CN1C2CCCC1CC(NC(=O)c1ccccc1)C2)NC1CC1` (stereo not given) was 6.22%. The value for `COc1cccc(C(=O)NC2CC3CCCC(C2)N3CC(=O)Nc2ccccc2)c1` (stereo not given) was 34%. The value for `O=C(CN1C2CCCC1CC(NC(=O)c1ccccc1)C2)Nc1ccccc1` (stereo not given) was -14.7%. Take `COc1cccc(C(=O)NC2CC3CCCC(C2)N3CC(=O)Nc2ccccc2C(F)(F)F)c1` (stereo not given): the inhibition was -1.46%. Consider `COc1cc(OC)c(C(=O)NC23CC4CC(CC(C4)C2)C3)cc1OC`, for which the inhibition is 3.9%. To `COC(=O)c1ccc(/C=N/OCC(=O)NCCc2ccc(OC)c(OC)c2)cc1` belongs 2.45%; to `Cn1c(-c2ccccc2)c[n+]2c1-c1ccccc1C2`, 6.66%.

Consider `Cc1cccc(N2CCN(C3=NC(=O)C(=C4CCCCC4)S3)CC2)c1`, for which the inhibition is 7.31%. To `CCOc1ccc(NS(=O)(=O)c2ccc(N)cc2)cc1` belongs 2.32%; to `Nc1c(C(=O)O)ccc2c1C(=O)c1ccccc1C2=O`, 6.68%. For `O=C(O)c1cccc2c1C(=O)c1ccccc1C2=O`, the inhibition is 2.63%. Regarding `CC(C)Oc1ccc(S(=O)(=O)N2CCOCC2)cc1NC(=O)C1CCC1`, the inhibition is 4.96%. On to `COc1c(/C=N/Nc2ccc([N+](=O)[O-])cc2[N+](=O)[O-])c(C)nn1-c1ccccc1`, for which the inhibition was -4.36%. As for `Cc1nn(-c2ccccc2)c(N)c1Sc1ccc([N+](=O)[O-])cc1`, the inhibition was -2.9%.

For `C=CCn1cc(CN2CCC(C(=O)Nc3cccc(-c4cccc(F)c4)c3)CC2)c(C)n1`, the inhibition is 9.97%. As for `CCN1C(=O)CC(N2CCC(Nc3ccc(F)cc3)CC2)C1=O` (stereo not given), the inhibition was 0.22%.

`CCN1C(=O)CC(N2CCN(c3ccc(OC)cc3)CC2)C1=O` (stereo not given): the inhibition is 27.7%. In the case of `O=C(OCc1cn(Cc2ccccc2)nn1)c1ccccc1`, the inhibition is 7.89%. Take `COc1ccc2nc(NC(=O)/C=C/c3ccc4c(c3)OCO4)sc2c1`: the inhibition was 5.17%. In the case of `Cc1ccc(S(=O)(=O)N(C(=O)c2ccncc2)c2ccc(OC(=O)c3ccncc3)cc2)c(C)c1`, the inhibition was 23.4%. `O=C(Oc1ccc(N(C(=O)c2ccncc2)S(=O)(=O)c2ccc(F)cc2)cc1)c1ccncc1`: the inhibition is 32%. To `C=CCN(c1ccccc1Cl)S(=O)(=O)c1cccc(C(=O)NCCc2ccc(OC)cc2)c1` belongs 5.14%; to `COc1ccccc1CNCC(O)Cn1c2ccccc2c2ccccc21` (stereo not given), 16%.

The record behind these values is PubChem BioAssay AID1903 (Southern Research Specialized Biocontainment Screening …, 2009).
